Active and inactive are the calls of the source.
Key:
Albumin (Bos taurus) = Albumin (Bos taurus) (UniProt P02769); test: compounds binding labelled BSA control protein – biochemical, small-molecule microarray, Alexa647 label, 635/667 nm fluorescence, artefact control for SMM control protein annotation, profiling panel (AID 1118); settings: BSA-A647 binding, fluorescence 635 nm, higher = more signal;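 further: score merges 667 nm emission intensity and signal-to-noise per printed compound spot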
[1] = probe aXIP binding to arrayed compounds – biochemical, NeuroSMM set, 635/667 nm fluorescence, primary screen (AID 1119); settings: small-molecule microarray, higher = more signal, called active from +8 up or from −8 down;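 further: probe is the protein aXip251-270 applied at 1 µg/mL to compound-printed slides; binding of probe to printed compounds measured as 667 nm fluorescence plus signal to noise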
[2] = probe aNOTCH3 binding on compound microarray – biochemical, small-molecule microarray, 635/667 nm fluorescence, primary screen (AID 1120); settings: higher = more signal;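 further: probe is a biotin-tagged antibody raised against NOTCH3 rather than NOTCH3 protein; score merges spot fluorescence near 667 nm with spot signal to noise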
[3] = probe aNOTCH2 binding on compound microarray – biochemical, small-molecule microarray, 635/667 nm fluorescence, primary screen (AID 1121); settings: higher = more signal;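 further: score merges feature fluorescence read at 667 nm with its signal to noise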
[4] = molecular target: Carbonic anhydrase 2 (Homo sapiens) (UniProt P00918); test: compounds binding carbonic anhydrase 2 – biochemical, small-molecule microarray, Alexa647-labelled CAII, profiling panel (AID 1122); settings: CAII-A647 binding fluorescence, higher = more signal
[5] = COS7 lysate on small-molecule microarray, probe aHis, 635 nm (AID 1123); settings: COS7 cell lysate, fluorescence, higher = more signal;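 further: z-score combines 667nm fluorescence intensity with signal-to-noise per printed compound spot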
[6] = probe aLAP1 signal on lysate-treated microarray – cell lysate, small-molecule microarray, COS7 lysate, primary screen (AID 1124); settings: probe aLAP1, fluorescence, higher = more signal;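 further: lysate comes from COS7 cells expressing LAP1 and is applied at 0.3 µg/mL; score merges spot fluorescence near 667 nm with signal-to-noise over triplicate slides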
Sam68 (KHDRBS1) = test: compounds binding KHDRBS1 protein – biochemical, small-molecule microarray, 635 nm fluorescence, primary screen (AID 1125); settings: higher = more signal;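 further: score merges 667 nm channel intensity with signal to noise over triplicate slides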
[7] = test system: Chordin-like protein 2 (CHRDL2); test: compounds binding chordin-like 2 – biochemical, small-molecule microarray, 635 nm fluorescence, primary screen (AID 1126); settings: fluorescence 635 nm, higher = more signal;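 further: printed compound slides probed with Chrdl2 protein at 4 µg/mL for 1 h at 4 C; score merges 667 nm emission intensity with signal to noise over three replicate slides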
[8] = molecular target: Concanavalin-A (Canavalia ensiformis) (UniProt P02866); test: compounds binding concanavalin A lectin – biochemical, small-molecule microarray, Alexa647 label, 635 nm, artefact control for SMM control protein annotation, primary screen (AID 1127); settings: ConA-A647 binding fluorescence, higher = more signal;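 further: z combines 667 nm emission intensity with signal-to-noise across three replicate slides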
Sequence of Concanavalin-A (Canavalia ensiformis) (P02866 whole entry, looked up): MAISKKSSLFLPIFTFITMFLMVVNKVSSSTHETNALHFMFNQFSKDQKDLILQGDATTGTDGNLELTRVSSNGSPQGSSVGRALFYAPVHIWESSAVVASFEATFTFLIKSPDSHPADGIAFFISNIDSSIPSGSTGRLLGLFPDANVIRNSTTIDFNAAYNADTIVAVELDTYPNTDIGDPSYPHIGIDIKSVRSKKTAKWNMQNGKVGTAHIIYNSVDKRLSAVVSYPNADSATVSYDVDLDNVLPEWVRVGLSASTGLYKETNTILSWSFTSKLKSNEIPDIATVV

[9] = compounds binding Alexa647 anti-His antibody – biochemical, small-molecule microarray, 635 nm fluorescence, artefact control for SMM control protein annotation, primary screen (AID 1128); settings: higher = more signal;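 further: score merges feature fluorescence with signal-to-noise for each printed compound spot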
[10] = test system: Human papillomavirus type 1a E7 protein (residues 1-88); test: HPV1a E7 small-molecule binders, primary screen, biochemical, small-molecule microarray, residues 1-88, 635 nm (AID 1129); settings: small-molecule microarray binding, fluorescence 635 nm; higher = more signal
[11] = molecular target: Focal adhesion kinase 1 (Homo sapiens) (UniProt Q05397); test: PTK2 protein binding on printed compound slides – biochemical, small-molecule microarray, 635/667 nm fluorescence, BSA, DTT, primary screen (AID 1130); settings: 635 nm fluorescence, higher = more signal;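 further: composite of spot emission at 667 nm and signal to noise over triplicate slides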
Sequence of Focal adhesion kinase 1 (Homo sapiens) (Q05397 whole entry, looked up): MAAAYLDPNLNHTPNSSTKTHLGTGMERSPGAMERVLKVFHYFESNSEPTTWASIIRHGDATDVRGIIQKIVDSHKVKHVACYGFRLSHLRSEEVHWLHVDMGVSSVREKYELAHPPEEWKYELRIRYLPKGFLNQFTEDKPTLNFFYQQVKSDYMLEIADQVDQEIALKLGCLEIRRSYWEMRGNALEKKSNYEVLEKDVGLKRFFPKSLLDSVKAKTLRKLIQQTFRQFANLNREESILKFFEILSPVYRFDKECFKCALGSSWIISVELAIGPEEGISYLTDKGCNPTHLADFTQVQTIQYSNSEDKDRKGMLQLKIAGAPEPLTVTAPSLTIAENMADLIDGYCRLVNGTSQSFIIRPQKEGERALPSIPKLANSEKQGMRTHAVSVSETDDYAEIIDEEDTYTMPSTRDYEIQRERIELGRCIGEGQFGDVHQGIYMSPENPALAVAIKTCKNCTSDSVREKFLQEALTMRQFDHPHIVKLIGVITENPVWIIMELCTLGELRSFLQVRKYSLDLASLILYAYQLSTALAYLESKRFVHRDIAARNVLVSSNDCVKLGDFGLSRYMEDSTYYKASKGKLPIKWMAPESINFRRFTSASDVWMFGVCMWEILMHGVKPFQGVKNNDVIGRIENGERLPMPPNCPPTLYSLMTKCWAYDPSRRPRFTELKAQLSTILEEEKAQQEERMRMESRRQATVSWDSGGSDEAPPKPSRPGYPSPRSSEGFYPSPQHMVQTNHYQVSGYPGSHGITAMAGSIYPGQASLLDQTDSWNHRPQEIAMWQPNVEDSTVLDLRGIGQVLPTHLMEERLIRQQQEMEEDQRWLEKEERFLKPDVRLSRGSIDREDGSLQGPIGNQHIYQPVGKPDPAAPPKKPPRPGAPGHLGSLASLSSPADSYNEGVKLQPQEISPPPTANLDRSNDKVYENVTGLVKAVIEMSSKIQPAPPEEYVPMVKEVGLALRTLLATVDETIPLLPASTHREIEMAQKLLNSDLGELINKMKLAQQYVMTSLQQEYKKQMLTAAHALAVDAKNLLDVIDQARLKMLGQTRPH

[12] = test system: Fibrinogen (Alexa647-labelled); test: Alexa647-fibrinogen binding to printed small molecules – biochemical, small-molecule microarray, 635/667 nm fluorescence, artefact control for SMM control-protein annotation, profiling panel (AID 1131); settings: fibrinogen-A647 binding fluorescence, higher = more signal;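 further: z-score merges 667 nm fluorescence with per-spot signal-to-noise over triplicate slides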
[13] = molecular target: Follistatin (Homo sapiens) (UniProt P19883); test: FST protein binding to printed compounds – biochemical, small-molecule microarray, 635/667 nm fluorescence, primary screen (AID 1132); settings: 635 nm fluorescence, higher = more signal
Sequence of Follistatin (Homo sapiens) (P19883 whole entry, looked up): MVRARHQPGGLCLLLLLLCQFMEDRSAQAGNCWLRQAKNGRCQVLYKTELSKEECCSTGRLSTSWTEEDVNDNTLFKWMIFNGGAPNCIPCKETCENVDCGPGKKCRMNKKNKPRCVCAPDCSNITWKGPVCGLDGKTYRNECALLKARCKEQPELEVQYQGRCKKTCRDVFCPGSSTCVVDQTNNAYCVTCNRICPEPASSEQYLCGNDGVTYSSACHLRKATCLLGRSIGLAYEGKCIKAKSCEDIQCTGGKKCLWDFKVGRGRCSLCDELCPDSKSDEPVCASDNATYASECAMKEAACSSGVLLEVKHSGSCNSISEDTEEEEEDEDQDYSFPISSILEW

[14] = molecular target: Fibroblast growth factor 2 (Homo sapiens) (UniProt P09038); test: basic fibroblast growth factor binding to printed compounds – biochemical, small-molecule microarray, 635/667 nm fluorescence, primary screen (AID 1133); settings: FGF2, fluorescence 635/667, higher = more signal
Sequence of Fibroblast growth factor 2 (Homo sapiens) (P09038 whole entry, looked up): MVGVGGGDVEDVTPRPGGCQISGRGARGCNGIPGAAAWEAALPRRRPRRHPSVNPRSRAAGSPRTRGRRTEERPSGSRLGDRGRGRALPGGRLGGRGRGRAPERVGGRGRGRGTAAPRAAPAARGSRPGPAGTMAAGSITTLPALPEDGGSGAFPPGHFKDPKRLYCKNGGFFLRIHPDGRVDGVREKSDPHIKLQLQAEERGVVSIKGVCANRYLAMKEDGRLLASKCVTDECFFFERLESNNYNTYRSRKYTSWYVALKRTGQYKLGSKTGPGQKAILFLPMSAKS

[15] = JC-1 mitochondrial potential readout, lung cancer cells – cell-based, A549, JC-1 fluorescence, basal, 24 h, 100 nL, profiling panel (AID 1138); settings: higher = more signal;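 further: A549 lung adenocarcinoma cells under basal conditions with no added stimulus; test concentration not given here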
Lefty1 = Lefty1 protein binding to printed compounds – biochemical, small-molecule microarray, 635/667 nm fluorescence, primary screen (AID 1139); settings: fluorescence 635/667, higher = more signal
[16] = test system: wheat germ agglutinin (Triticum aestivum), Alexa647-labelled; test: Alexa647-WGA lectin binding to printed small molecules – biochemical, small-molecule microarray, 635/667 nm fluorescence, artefact control for SMM control-protein annotation, profiling panel (AID 1140); settings: WGA-A647 binding, 635 nm fluorescence, higher = more signal;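 further: score merges 667 nm feature emission with signal to noise over triplicate slides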
[17] = molecular target: Luciferin 4-monooxygenase (Photinus pyralis) (UniProt P08659); test: inhibition of purified Photinus pyralis luciferase – biochemical, luminescence, purified enzyme, 2006 set, primary screen (AID 1141); settings: purified firefly luciferase, SteadyGlo luminescence, 30 min; higher = more signal, called active from +8 up or from −8 down;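 further: cell-free assay with purified firefly luciferase at 100 ng per well in PBS; test concentration not given here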
Sequence of Luciferin 4-monooxygenase (Photinus pyralis) (P08659 whole entry, looked up): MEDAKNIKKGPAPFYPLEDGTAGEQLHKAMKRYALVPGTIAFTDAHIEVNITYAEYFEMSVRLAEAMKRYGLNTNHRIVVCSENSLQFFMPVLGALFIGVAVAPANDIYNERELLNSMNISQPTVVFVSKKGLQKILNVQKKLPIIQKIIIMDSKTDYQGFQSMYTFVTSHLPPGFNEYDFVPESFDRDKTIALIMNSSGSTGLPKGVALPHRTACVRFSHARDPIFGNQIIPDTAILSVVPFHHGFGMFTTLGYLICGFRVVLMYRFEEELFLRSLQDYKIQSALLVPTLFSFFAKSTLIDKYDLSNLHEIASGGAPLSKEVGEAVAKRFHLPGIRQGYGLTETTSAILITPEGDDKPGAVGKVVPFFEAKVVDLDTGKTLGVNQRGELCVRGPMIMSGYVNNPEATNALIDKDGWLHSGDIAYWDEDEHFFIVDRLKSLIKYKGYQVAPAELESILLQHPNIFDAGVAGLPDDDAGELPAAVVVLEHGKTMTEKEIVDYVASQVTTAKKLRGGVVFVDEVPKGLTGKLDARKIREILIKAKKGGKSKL

Sequence of Albumin (Bos taurus) (P02769 whole entry, looked up): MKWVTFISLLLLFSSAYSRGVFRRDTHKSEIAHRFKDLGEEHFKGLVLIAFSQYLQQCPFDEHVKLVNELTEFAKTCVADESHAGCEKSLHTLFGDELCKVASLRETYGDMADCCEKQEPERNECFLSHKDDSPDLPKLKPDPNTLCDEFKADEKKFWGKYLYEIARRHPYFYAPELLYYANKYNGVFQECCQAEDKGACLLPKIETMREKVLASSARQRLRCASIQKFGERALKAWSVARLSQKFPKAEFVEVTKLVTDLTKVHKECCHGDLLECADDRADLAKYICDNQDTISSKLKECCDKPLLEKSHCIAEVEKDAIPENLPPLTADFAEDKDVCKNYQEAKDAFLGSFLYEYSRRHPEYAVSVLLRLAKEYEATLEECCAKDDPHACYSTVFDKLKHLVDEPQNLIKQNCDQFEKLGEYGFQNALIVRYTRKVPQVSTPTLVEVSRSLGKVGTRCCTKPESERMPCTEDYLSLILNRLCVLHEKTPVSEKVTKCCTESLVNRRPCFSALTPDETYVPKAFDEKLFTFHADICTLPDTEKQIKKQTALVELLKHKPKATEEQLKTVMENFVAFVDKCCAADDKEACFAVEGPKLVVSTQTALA

Row | SMILES | composite z-score (Albumin (Bos taurus)) | composite Z-score [1] | composite z-score [2] | composite z-score [3] | composite z-score [4] | composite z-score [5] | composite z-score [6] | composite z-score (Sam68 (KHDRBS1)) | composite z-score [7] | composite z-score [8] | composite z-score [9] | composite z-score [10] | composite z-score [11] | composite z-score [12] | composite z-score [13] | composite z-score [14] | z-score [15] | composite z-score (Lefty1) | composite z-score [16] | z-score [17]
1 | COCCNC(=O)OCC1CCCC2(CC(OC(=O)NCc3cccc4ccccc34)CC(CCC(=O)N[C@@H](C)C(=O)OC)O2)O1 (stereo not given in full) | 0.0307 | 0.59 (inactive) | -0.0362 | -0.14 | 0.262 | 1.12 | -0.107 | 1.3 | 0.665 | 1.03 | 0.522 | 1.13 | -0.208 | 0.912 | 0.728 | 1.04 | 0.609 | 0.42 | 0.598 | 0.396 (inactive)
2 | COc1ccc2c(c1)O[C@@H](c1cccc(C(F)(F)F)c1)[C@H](O)C2=O | 0.442 | 0.115 (inactive) | -0.152 | -0.0761 | 0.0122 | -0.0749 | 0.0318 | 0.642 | 0.647 | 0.494 | 0.0408 | 0.584 | 0.0103 | 0.289 | 0.282 | 0.656 | 0.903 | 0.309 | 0.408 | 0.335 (inactive)
3 | CCOC(=O)[C@H](Cc1ccccc1)NC(=O)CCC1CC(OC(=O)NCc2cccc3ccccc23)CC2(CCCC(COC(=O)NCc3ccc4c(c3)OCO4)O2)O1 (stereo not given in full) | 0.85 | 0.464 (inactive) | 0.0824 | -0.148 | 0.509 | 0.831 | 0.404 | 0.477 | -0.054 | 0.0672 | 0.209 | 0.397 | 0.338 | 0.508 | 0.222 | 0.982 | 0.4 | 0.659 | -0.074 | -0.323 (inactive)
4 | O=C1[C@H]2[C@H]3[C@H](O)[C@H](O)CC(=NO[C@@H]4O[C@H](CO)[C@@H](O)[C@H](O)[C@H]4O)[C@@H]3CC[C@H]2C(=O)N1C1CCCCC1 | -0.156 | 0.178 (inactive) | 0.0876 | -0.141 | -0.121 | 0.139 | -0.1 | 0.317 | 0.629 | 0.601 | -0.293 | 0.486 | -0.0408 | 0.384 | 0.284 | 0.415 | 0.76 | 0.578 | 0.0714 | -0.33 (inactive)
5 | CCCNC(=O)OC[C@H]1O[C@H](CCON=C2C[C@@H](O)[C@@H](O)[C@@H]3[C@@H]4C(=O)N(CC)C(=O)[C@@H]4CC[C@@H]23)C=C[C@@H]1Oc1ccc(OC)cc1 | 0.148 | -0.477 (inactive) | 0.217 | -0.136 | 0.575 | 0.572 | 0.73 | 1.32 | 0.929 | 0.728 | 1.44 | 0.94 | 0.158 | 0.946 | 1.14 | 0.622 | -0.517 | 1.3 | 0.697 | 0.321 (inactive)
6 | CCOC(=O)CCN1C(=O)[C@H]2[C@@H]3C(=CC[C@H]2C1=O)C(=O)[C@H]1O[C@H]1[C@H]3O | 0.375 | -0.342 (inactive) | -0.313 | -0.146 | 0.534 | -0.774 | 0.0946 | -0.728 | -0.23 | -0.666 | -0.705 | -0.307 | -0.336 | -0.476 | -1.02 | -0.858 | 0.736 | -0.762 | 0.243 | -1.04 (inactive)
7 | O=C1[C@H]2[C@H]3[C@H](O)[C@H](O)CC(=NOCc4ccccc4)[C@H]3CC[C@H]2C(=O)N1C1CCCCC1 | 0.487 | 0.447 (inactive) | -0.0744 | -0.14 | 0.505 | 0.596 | -0.438 | 0.734 | 0.318 | 0.921 | 0.992 | 0.944 | 0.041 | 1 | 0.28 | 0.479 | 0.436 | 0.355 | 0.971 | 0.18 (inactive)
8 | COC(=O)[C@@H]1CC[C@H](C)[C@@H](c2ccc(Br)cc2)N1C[C@H](O)CN=[N+]=[N-] | 0.0539 | 0.486 (inactive) | -0.0219 | -0.12 | -0.109 | 0.653 | 0.475 | -0.0747 | 0.101 | -0.35 | 0.383 | -0.459 | 0.709 | 0.118 | -0.117 | 0.0395 | -0.821 | 0.17 | 0.162 | -0.169 (inactive)
9 | COC(=O)[C@H](C)NC(=O)CCC1CC(OC(=O)NCCc2ccc(F)cc2)CC2(CCCC(COC(=O)NCc3ccccc3)O2)O1 (stereo not given in full) | 0.431 | 0.0852 (inactive) | -0.0511 | -0.208 | 0.266 | 0.253 | -0.0955 | 1.31 | 0.774 | 0.619 | 0.36 | 0.775 | 0.0965 | 0.911 | 0.913 | 1.13 | 0.708 | 0.875 | 0.0915 | 0.835 (inactive)
10 | COC(=O)[C@H](C)NC(=O)CCC1CC(OC(=O)NCc2cccc3ccccc23)CC2(CCCC(COC(=O)NCc3cccc(C(F)(F)F)c3)O2)O1 (stereo not given in full) | 0.845 | 0.15 (inactive) | 0.106 | -0.0846 | 0.15 | 1.78 | 0.0331 | 1.31 | 0.293 | 1.12 | 1.12 | 0.818 | 0.0625 | 0.83 | 0.928 | 0.657 | 1.43 | 0.526 | 0.48 | -0.552 (inactive)
11 | O=C1[C@H]2CCn3c(=O)n(-c4ccccc4)c(=O)n3[C@H]2[C@H](O)[C@@H]2O[C@H]12 | 0.0407 | -0.916 (inactive) | -0.177 | -0.0651 | 0.0463 | 0.178 | -0.34 | -0.319 | 0.37 | 0.218 | -0.0114 | 0.301 | -0.339 | 0.418 | -0.0705 | 0.127 | 0.718 | 0.278 | 0.465 | 0.0786 (inactive)

— PubChem BioAssay
